This is part of a sample that, as a whole, favours compounds with a hit. Of some 83,000 tested, about 20% had one in any assay.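 Percent growth is the endpoint: 0 to 100 indicates growth inhibition (40 means 60% inhibition), 0 means no net growth, and negative values indicate cell death.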 Activity calls are given as the source filed them. Rule for the calls: active = growth percent below 10; inactive = the rest.
What follows are molecules tested on NCI-H226 lung (assay: NCI-60 one-dose screen, 48 h (100 = growth as untreated, 0 = no growth, -100 = all killed)). Conditions: 10 µM unless noted.

| SMILES | growth |
| --- | --- |
| CCC(CC)N1C(=O)/C(=c2\sc3n(c2=O)NC2C(N=3)N(CC)C(=O)N2CC)c2ccccc21 (stereo not drawn) | 79.1% (inactive) |
| CN1CCN(c2ccc(/C=N/Nc3nc4ccccc4c(=O)n3-c3ccccc3)cc2)CC1 | 101% (inactive) |
| CC1=NC2=NC(=O)/C(=C3/N=C(C)C=C(c4ccccc4)N3N)NN2C(c2ccccc2)=C1 | 88.3% (inactive) |
| Nc1ncc(-c2ccc3ncnc(N4CCc5cc(F)c(F)cc54)c3c2)cn1 | 29.1% (inactive) |
| COc1ccc(Oc2ccc(/C=N/NC(=O)CSc3nc4ccccc4c(=O)n3-c3ccc(Cl)cc3)cc2)cc1 | 79.7% (inactive) |
| COc1ccc2c(c1)Oc1nc(N)c(C#N)c(N)c1C2Sc1ccc(C)cc1 (stereo not drawn) | -1.63% (active) |
| CC(=O)C1=C(C)NC(NN)=NC1c1cccc(Cl)c1 (stereo not drawn) | 103% (inactive) |
| O=C(NNc1nc2cc(F)ccc2n2c(CO)ccc12)c1cnccn1 | 16.3% (inactive) |
| NC(N)=Nc1ccc(Oc2cccc(NC(N)=Nc3ccc(Br)cc3)c2)cn1 | 81.3% (inactive) |
| CCOC(=O)C1=NNC(c2ccc(Cl)cc2)C1C(=O)N1C(=S)NC(=O)C1CC(C)C (stereo not drawn) | 92% (inactive) |
| CC/C(=C/c1c(O)cccc1OC)c1ccc2c(OC)cccc2[o+]1 | 99% (inactive) |
| Cn1ccnc1C(=O)/C=C/c1ccc(CNC(=O)c2ccc(Cl)cc2)cc1 | 4.1% (active) |
| COc1c(N2CC3CCCNC3C2)c(F)cc2c(=O)c(C(=O)N/N=C/c3ccc(F)cc3)cn(C3CC3)c12 (stereo not drawn) | 109% (inactive) |
| CN(C)CCNC(=O)c1ccc(-c2nc3ccc4[nH]ncc4c3c3c2CCC3)cc1 | 10.8% (inactive) |
| C=C(C=O)[C@@H]1CC[C@]2(COC(C)=O)CC[C@]3(C)C(CC[C@@H]4[C@@]5(C)CC[C@H](OC(C)=O)C(C)(C)[C@@H]5CC[C@]43C)[C@@H]12 (stereo partly drawn) | -55.5% (active) |
| COc1c(N2CC3CCCNC3C2)c(F)cc2c(=O)c(C(=O)N/N=C/c3c[nH]c4ccccc34)cn(C3CC3)c12 (stereo not drawn) | 107% (inactive) |
| COc1cc(C2N=C(NNc3ccccc3)NC(C)=C2C(C)=O)ccc1O (stereo not drawn) | 86.5% (inactive) |
| CCCCCc1ccc(S(=O)(=O)Nc2cccc(-c3csc(NC(=O)CNCCN(C)C)n3)c2)cc1 | 87.5% (inactive) |
| CCCCCc1ccc(S(=O)(=O)Nc2cccc(-c3csc(NC(=O)CCCCCN4CCN(CCO)CC4)n3)c2)cc1 | 92.7% (inactive) |

| SMILES | growth |
| --- | --- |
| CS(=O)(=O)Nc1cc(-c2ccc3ncc(C#N)c(NCc4ccccc4O)c3c2)cnc1Cl | 16.9% (inactive) |
| CC(=O)N1C(=S)NC(=O)C1CC(C)C (stereo not drawn) | 100% (inactive) |
| COc1cc(/C=C2\C(=O)Nc3ccccc32)ccc1OCc1ccc(Cl)cc1 | 96.6% (inactive) |
| COc1cc2oc(-c3cccc(NC(=O)c4cc(N)ccc4Cl)c3)cc(=O)c2c(OC)c1OC | 97.1% (inactive) |
| COc1ccc(Cn2cc3c(c2-c2cc(OC)c(OC)c(OC)c2)CCc2c(CN4CCCC4)noc2-3)cc1 | 61.7% (inactive) |
| CCCCCc1ccc(S(=O)(=O)Nc2cccc(-c3csc(NCCN4CCN(C)CC4)n3)c2)cc1 | 96.7% (inactive) |
| CCC1=Cc2cc(OC)ccc2OC12C=Cc1cc(OC)ccc1O2 (stereo not drawn) | 65.4% (inactive) |
| CCCCCc1ccc(S(=O)(=O)Nc2cccc(-c3csc(NC(=O)CCCCCN4CCN(C)CC4)n3)c2)cc1 | 88.2% (inactive) |
| N#Cc1cnc2ccc(-c3cnc4[nH]ncc4c3)cc2c1N1CCc2cc(F)c(Cl)cc21 | -0.212% (active) |
| CC(C)C[C@@H]1N[C@@]2(C(=O)Nc3ccccc32)[C@@H](c2ccc(F)cc2)[C@@H]1C(=O)c1ccc(O)cc1 | 92.7% (inactive) |
| O=C(NNc1nc2cc(F)cc(F)c2n2cccc12)c1cnccn1 | 29.3% (inactive) |
| O=C(NNc1nc2cc(F)c(F)cc2n2cccc12)c1cnccn1 | 45.1% (inactive) |
| O=C(CNc1nc(-c2cccc([N+](=O)[O-])c2)cs1)Nc1cccc([N+](=O)[O-])c1 | -35.9% (active) |
| CC(Nc1c(C#N)cnc2ccc(-c3cnc(N)nc3)cc12)c1ccccc1 (stereo not drawn) | 18.4% (inactive) |
| C=CCn1c(SCC(=O)Nc2ccc(C(=O)/C=C/c3ccc(Cl)cc3)cc2)nnc1-c1c[nH]c2ccccc12 | 68% (inactive) |
| CCCCCc1ccc(S(=O)(=O)Nc2cccc(-c3csc(NC(=O)CN4CCN(C)CC4)n3)c2)cc1 | 93.3% (inactive) |
| O=C(NCc1ncc[nH]1)c1ccc(-c2nc3ccc4[nH]ncc4c3c3c2CCCC3)cc1 | 36% (inactive) |
| Cc1c(Cl)cccc1S(=O)(=O)Nc1ccc2c(c1)C(=O)N(C1CCC(=O)NC1=O)C2=O (stereo not drawn) | 66.6% (inactive) |
| COC(=O)C1(C)CCC[C@]2(C)[C@H]3C[C@H]4C(C(C)C)=C[C@]3(CC[C@@H]12)[C@H]1[C@@H]4[C@@H](OC(=O)c2ccco2)CC[C@@H]1OC(=O)c1ccco1 (stereo partly drawn) | 103% (inactive) |
